Test results from PubChem BioAssay AID1851 (National Center for Advancing Translational Sciences (NCATS), 2009).
Values joined by “and” are separate entries in the source; they are usually repeats but may differ in a detail not shown here. Identical values can stand only once. Hit rate of the full screen: of about 16,000 compounds, about 5,800 (36%) were called active. Roughly 23% stayed inconclusive and do not appear here. This is one part of the list. A number with no mark means an inactive call. Calls come from the whole dose curve; as a rule, active = well fitted curve in the direction sought with a large enough effect; inconclusive = small, poorly fitted or top-dose-only effect, or effect the other way; inactive = no such curve, though single readings can be large or run the other way.

Molecular target: Cytochrome P450 2C19 (Homo sapiens) (UniProt P33261)
Sequence (P33261 whole entry, looked up): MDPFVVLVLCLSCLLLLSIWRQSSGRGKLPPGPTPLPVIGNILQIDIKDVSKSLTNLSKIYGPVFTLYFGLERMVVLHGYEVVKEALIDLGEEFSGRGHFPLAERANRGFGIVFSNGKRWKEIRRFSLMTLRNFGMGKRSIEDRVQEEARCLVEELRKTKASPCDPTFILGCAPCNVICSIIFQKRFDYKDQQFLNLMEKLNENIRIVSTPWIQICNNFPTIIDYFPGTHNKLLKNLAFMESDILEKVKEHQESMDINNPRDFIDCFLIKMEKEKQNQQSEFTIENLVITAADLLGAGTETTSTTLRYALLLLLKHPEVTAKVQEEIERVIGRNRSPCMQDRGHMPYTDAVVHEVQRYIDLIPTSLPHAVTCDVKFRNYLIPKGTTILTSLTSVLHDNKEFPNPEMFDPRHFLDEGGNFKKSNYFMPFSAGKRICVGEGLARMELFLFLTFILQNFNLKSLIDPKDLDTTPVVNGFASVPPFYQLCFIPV
Test: Cytochrome panel assay with activity outcomes
Settings: recombinant CYP, pro-luciferin dealkylation, luminescence, p450-cyp2c19; series mostly up to 57.1 µM; activity, negative = inhibition: at the top concentration
% is set by controls: 0 for no effect and ±100 for the full control effect.

| SMILES | activity, negative = inhibition | AC50 |
| --- | --- | --- |
| COc1ccc2c(c1)C(=O)N(CCc1ccc(S(=O)(=O)NC(=O)NC3CCCCC3)cc1)C(=O)C2(C)C | -28.2% [at 25.6 µM] |  |
| CN(C)c1ncc2nc(-c3ccc(F)cc3)c(=O)n(Cc3ccc(F)cc3)c2n1 | 15.8% |  |
| CCOC(=O)CC(=O)CSc1nnc2c(n1)[nH]c1ccccc12 |  | 14.1 µM (active) |
| CCOC(=O)N/N=C1/C[C@@H](O)[C@@H](O)[C@@H]2[C@@H]3C(=O)N(CC)C(=O)[C@H]3CC[C@@H]12 | 25.5% [at 11.4 µM] |  |
| Cc1cnc(CNc2nc(-c3cccnc3)nc3ccccc23)cn1 | -29.8% |  |
| COc1ccc(C(=O)N2CCC3(CC2)CN(C(=O)NC(C)C)C3)cc1 | 9.55% |  |
| O=[N+]([O-])/C=C/c1cn(Cc2ccccc2)c2ccccc12 |  | 1.41 µM (active) |
| O=C(Cn1cnc2ccccc2c1=O)Nc1nnc(SCc2ccccc2)s1 |  | 15.8 µM (active) |
| COc1ccc(-c2ccc3c(n2)CCCN3C[C@H](O)CN2CCCc3nc(-c4ccc(Br)cc4)ccc32)cc1 | 0.393% [at 11.4 µM] and -39.5% [at 11.4 µM] |  |
| COC(=O)[C@@]1(Cc2ccccc2)[C@H]2c3cc(C(=O)N4CCCC4)n(CC4CC4)c3C[C@H]2CN1C(=O)c1ccccc1 |  | 3.16 µM (active) |
| C/C(=N\OC(=O)NC1CCCCC1)c1sc(-c2ccccc2)nc1C |  | 5.62 µM (active) |
| CCOC(=O)CSC1=C(C#N)C(c2sccc2C)CC(=O)N1 (configuration not stated) |  | 7.94 µM (active) |
| CN1[C@@H](CC(=O)c2ccccc2)CCC[C@@H]1C[C@@H](O)c1ccccc1 | 15.4% |  |
| CCn1c(SCC(=O)OC)nc2sc3c(c2c1=O)CCC3 |  | 8.91 µM (active) |
| COC(=O)C1=C(C)NC(C)=C([N+](=O)[O-])[C@@H]1c1ccccc1C(F)(F)F |  | 0.126 µM (active) |
| N[C@@H](CSC(=O)c1ccccc1)C(=O)O | 16.7% [at 11.4 µM] |  |
| Cc1cc(C)cc(-n2nnnc2SCC(=O)Nc2nc(-c3ccc(Cl)cc3)cs2)c1 |  | 3.55 µM (active) |
| COCCNc1ncncc1-c1c(C)noc1C | -39% |  |
| C=CCNc1sc(C(=O)c2ccccc2)c(N)c1C#N |  | 6.31 µM (active) |
| C=CCN1C(=O)CN=C1Nc1ccccc1 | -10.4% |  |
| O=C1CCCN1c1ccc(S(=O)(=O)Oc2cccc(Cl)c2)cc1[N+](=O)[O-] |  | 0.501 µM (active) |
| O=C(Nc1ccc(Cl)cc1)OCCn1nnnc1C(c1ccccc1Cl)N1CCOCC1 (configuration not stated) |  | 3.98 µM (active) |
| CN(CCCNC(=O)C1CCC(=O)N1Cc1ccccc1Cl)c1ccccc1 (configuration not stated) |  | 10 µM (active) |
| N[C@@H](Cn1ccc(=O)n(Cc2ccccc2C(=O)O)c1=O)C(=O)O |  | 0.1 µM (active) |

| SMILES | activity, negative = inhibition | AC50 |
| --- | --- | --- |
| Cc1ccc(S(=O)(=O)c2c(C)nn(C(C)(C)C)c2OC(=O)c2cccs2)cc1 |  | 1 µM (active) |
| NCCCC(=O)O | -39.8% |  |
| COc1ccc(C2C(C(=O)c3ccco3)=C(O)C(=O)N2Cc2cccnc2)cc1OC (configuration not stated) | -13.2% |  |
| O=C(O)c1cccc(CN2CCCCC2)c1 | 9.75% [at 11.4 µM] |  |
| N#CC1=C(SCC(N)=O)NC2=C(C(=O)c3ccccc32)C1c1ccc(Cl)cc1 (configuration not stated) |  | 3.98 µM (active) |
| COc1ccccc1CNc1cc(-c2ccc(C(=O)N(C)C)cc2)ncn1 |  | inactive |
| N[C@](CC1c2ccccc2Oc2ccccc21)(C(=O)O)[C@@H]1C[C@@H]1C(=O)O | -16.4% |  |
| Cn1cccc1C(=O)N1CCC2(CC1)CCN(c1cccc(-c3ccccc3)c1)CC2 | -39.8% |  |
| CC(=O)c1cccc(NC(=O)CCC2CCCC2)c1 |  | 3.55 µM (active) |
| CC(=O)N1CCC2(CCCN(c3ccccn3)C2)CC1 | -20.4% |  |
| CCc1c(C)nc2ncnn2c1NCCc1ccc(OC)cc1 |  | 3.55 µM (active) |
| CCOC(=O)C1=C(C)N=C2c3ccccc3C(=O)C2C1c1ccc(Cl)cc1 (configuration not stated) |  | 0.631 µM (active) |
| c1ccc2cc(-c3csnn3)ccc2c1 |  | 3.98 µM (active) |
| CCOC(=O)C1CCCN(C(=O)CSCc2ccccc2)C1 (configuration not stated) |  | 11.2 µM (active) |
| FC(F)Sc1ccc(N=C2NN=C(c3ccc4c(c3)OCCO4)CS2)cc1 |  | 2.24 µM (active) |
| CN(C)S(=O)(=O)c1nc(Cl)c2[nH]cnc2n1 | 24.6% [at 11.4 µM] |  |
| CCOC(=O)N1CCN(C(=O)CCn2nc(-c3ccccc3)ccc2=O)CC1 |  | inactive |
| Cn1c(=O)c(-c2cccs2)nc2cncnc21 | -45.6% |  |
| CC(C)CCNC1=NCCCCC1 | -8.88% |  |
| O=S(=O)(c1ccccc1)N1CCC2(CCN(C(c3ccccc3)c3ccccc3)CC2)CC1 | 7.59% |  |
| CCCCOc1ccc(OC(=O)c2cccnc2)cc1 |  | 17.8 µM (active) |
| Cc1noc(C)c1-c1nccc(Nc2ccc(F)cc2)n1 |  | 3.98 µM (active) |
| Cn1c(=O)c(CCc2ccccc2)nc2cnc(Nc3ccccc3)nc21 |  | 15.8 µM (active) |
